# NPSR antag – blocks cAMP signaling of the human neuropeptide S receptor; Q6W5P4; CHO-NPSR cells, cAMP TR-FRET, antagonist mode; Potency, µM (titrated, usually from 38.3 µM), for the others: top-dose activity change, negative = inhibition, hits mostly inhibitors; hit rate 1% among 220,000; AID 1461; also: potency is read from the fitted curve at half-maximal effect; nearly all actives have a fitted effect of over 50% in size
# PNC inhibitor – inhibitors of perinucleolar compartment assembly; AID 2417; hit rate 3.1% among 140,000; activity change (PNC), negative = inhibition, % at 10 µM; PC3M PTB-GFP, PNC prevalence imaging, 16 h; active compounds read low;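 active = readout at or below -70, meaning at least 70% loss of cells showing the perinucleolar compartment, a nuclear body marking cancer cells; inconclusive = readout between -30 and a set limit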;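 also: plate controls were DMSO wells for no effect and camptothecin positive control wells for full effect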
#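 Compounds are pinned in duplicate onto adhered PC3M cells stably expressing GFP-tagged PTB and incubated 16 h at 37 C. Cells are then fixed, nuclei stained with Hoechst, and PNC-positive cells counted.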
# JMJD2E inh – JMJD2E (human) inhibition; B2RXH2; JMJD2E catalytic domain, FDH-coupled NADH fluorescence (FDH is formaldehyde dehydrogenase); Potency, µM (doses to about 57.1 µM), for the others: at the top dose activity change, negative = inhibition, most hits filed as inhibitors; hit rate 1.6% among 230,000; active = well fitted inhibition curve with a large enough effect, not every such curve was filed as active; inconclusive = small, poorly fitted or top-dose-only effect, or another doubt; inactive = no such curve, though single readings can be large or run the other way;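 also: potency is read from the fitted curve at half-maximal effect; 0% = wells with enzyme and -100% = buffer wells without enzyme; nearly all actives have a fitted effect of over 50% in size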
# Target sequence (B2RXH2 1-337 limits assumed): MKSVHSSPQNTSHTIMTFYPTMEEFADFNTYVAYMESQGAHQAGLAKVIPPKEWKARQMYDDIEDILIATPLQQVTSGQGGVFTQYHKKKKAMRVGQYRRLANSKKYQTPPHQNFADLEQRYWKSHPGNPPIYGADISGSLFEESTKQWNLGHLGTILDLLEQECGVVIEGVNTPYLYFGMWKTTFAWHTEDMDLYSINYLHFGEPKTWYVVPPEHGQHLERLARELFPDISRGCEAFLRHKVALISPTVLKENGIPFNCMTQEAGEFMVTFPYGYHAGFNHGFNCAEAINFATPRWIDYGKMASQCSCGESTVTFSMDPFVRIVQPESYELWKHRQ
# Tau fibril FP – tau fibrillization inhibition (FP) | Potency, µM (series often up to 57.7 µM), without a hit: at the highest dose activity, negative = inhibition, most hits filed as inhibitors | hit rate 0.39% among 280,000 | P10636 | K18 P301L tau heparin fibrillization, Alexa594 FP, 6 h | AID 1468; also: potency is read from the fitted curve at half-maximal effect; nearly all actives have a fitted effect of over 55% in size
# Target sequence (P10636 561-689 P618L limits assumed): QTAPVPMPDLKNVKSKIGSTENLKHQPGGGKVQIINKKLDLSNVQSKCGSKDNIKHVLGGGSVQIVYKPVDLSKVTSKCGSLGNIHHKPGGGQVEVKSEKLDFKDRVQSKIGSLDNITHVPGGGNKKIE
#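 Recombinant K18 P301L […], labeled with Alexa 594 at 0.24 uM over 15 uM unlabeled; heparin inducer 20 uM final; 37 C, 6 hr; FP endpoint.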
# Tau ThT inhib – inhibitors of human tau fibril formation, thioflavin T binding. AID 1460. P10636. Potency, µM (doses to about 57.4 µM), for the others: top-dose activity, negative = inhibition, usual class: inhibitors. hit rate 2.1% among 270,000. recombinant tau K18 P301L, heparin-induced fibrillization, ThT fluorescence; also: potency is read from the fitted curve at half-maximal effect; nearly all actives have a fitted effect of over 55% in size
#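 In this qHTS, human K18 P301L tau is incubated with compound and heparin for 6 hr at 37 C, and Thioflavin T fluorescence then reports fibril load.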
# Tau fluor counter – counter-screen for tau fibril formation inhibitors; Potency, µM (titrated, usually from 57.7 µM), for inactives: at the top dose activity change, negative = decrease; tau K18 P301L (four-repeat tau fragment) Alexa594 fluorescence, heparin fibrillization; hit rate 0.93% among 280,000; also: potency is read from the fitted curve at half-maximal effect; nearly all actives have a fitted effect of over 55% in size
#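 Human K18 P301L tau (15 uM unlabeled plus 0.24 uM Alexa 594-labeled, final) in 100 mM sodium acetate pH 7 was mixed with compound and 20 uM heparin and incubated 6 hr at 37 C.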
# * = called active by the depositor; ? = inconclusive; nt = no result given; ! = a repeat was not active; [ ] = dose if it differs, or a comment. The list is not random: actives were taken first. Their share in the collection is about 5.1%. Unless noted, calls follow the shape of the dose curve; as a rule, active = well fitted curve in the direction sought with a large enough effect; inconclusive = small, poorly fitted or top-dose-only effect, or another doubt; inactive = no such curve, though single readings can be large; an effect the other way counts as inactive or inconclusive. Unless noted, % is scaled to controls: 0 for no effect and ±100 for the full control effect.
SMILES,NPSR antag,PNC inhibitor,JMJD2E inh,Tau fibril FP,Tau ThT inhib,Tau fluor counter
COCC(C)NC(=O)CCS(=O)(=O)c1nc(-c2ccc(OC)cc2)cc(C(F)(F)F)n1 (stereo unspecified),-21.4%[46.1 µM],-88.5*,?,?,5.6%,10.0%
CC1=C(C(=O)OC(C)(C)C)C(c2cccs2)NC(=O)N1 (stereo unspecified),13.2%,-95.0*,0.1%,-2.0%,7.2%,4.8%
COc1ccccc1CNC(=O)c1ccc2c(c1)nc(C)n2-c1cccc(C)c1,nt,nt,nt,5.8%,-9.1%,-2.4%
CCCCC/C=N\NC(=O)Cc1ccc([N+](=O)[O-])cc1,6.0%,-94.6*,28.3%,12.3%,-8.3%,-8.0%
CN(C)c1ccc(CNC(=O)C2CCCN(S(=O)(=O)c3ccc4c(c3)oc(=O)n4C)C2)cc1 (stereo unspecified),nt,nt,nt,-0.3%,1.2%,-8.1%
CCN(CC)c1ccc(NC(=S)NC(=O)c2cccs2)cc1,?,nt,-29.6%,18.5%,6.31µM*,12.6µM*[quencher]
COc1cccc(NC(=O)Nc2cc(-c3cn4cccnc4n3)ccc2OC)c1,nt,nt,nt,-4.0%,?,20µM*[quencher]
COc1ccc(NC(=O)c2c(NCc3ccc(C)o3)sc3c2CCC(C)C3)c(OC)c1 (stereo unspecified),nt,nt,nt,-8.6%,?,?
COc1ccccc1NC(=O)CNC(=O)c1ccccc1C,11.7%[46.1 µM],-108.1*,2.0%,-1.8%,7.5%,11.8%
O=[N+]([O-])c1ccc(-c2ccc(/C=N/O)o2)cc1,-4.3%,nt,8.3%,-2.2%,7.08µM*,-22.8%
O=C(CSc1c2c(nc3ccccc13)CCC2)Nc1ccc(F)cc1,nt,nt,nt,0.4%,-5.9%,-14.9%
N#CC(C#N)=c1ccc2c(c1)N1C3=C(CCCC3)CC3CCCCC31N=2 (stereo unspecified),12.6µM*,4.5,0.9%,-4.3%,?,?
Cc1cc(Nc2cccc(C(F)(F)F)c2)nc2ccc(NC(=O)c3cncc(Br)c3)cc12,nt,nt,nt,-7.5%,?,5.01µM*[quencher]
O=C(NCCc1ccc(Cl)cc1)c1cnc2sc(N3CCCCC3)nn2c1=O,nt,nt,nt,-1.3%,-6.4%,0.2%
NC1(C(=O)O)CCc2cc(P(=O)(O)O)ccc21 (stereo unspecified),nt,nt,nt,4.9%,2.8%,3.0%
COc1ccc(NC(=O)CC2C(=O)N(c3cccc(C)c3)C(=O)N2Cc2cccnc2)cc1 (stereo unspecified),nt,nt,nt,0.1%,4.1%,-1.2%
COc1ccc(C2=NOC(Cn3c(Cc4ccc(Cl)cc4)nc4c3c(=O)n(C)c(=O)n4C)C2)cc1 (stereo unspecified),?,-108.2*,-0.8%,9.0%,?,-6.0%
Cc1ccc(CNC(=O)C2CCCN(c3nn4cc(-c5ccc(C)cc5)nc4s3)C2)cc1 (stereo unspecified),nt,nt,nt,0.5%,?,-17.0%
COc1cc2c(cc1OC)C(COc1cc(C)cc(C)c1)N(C(=O)COc1ccccc1)CC2 (stereo unspecified),nt,nt,nt,12.3%,-8.4%,-1.6%
Cc1ccc(-n2nc(C)c3c(C)cc(=O)n(CC(=O)Nc4cc(Cl)ccc4C)c32)cc1,nt,nt,nt,-3.0%,6.0%,-1.7%
Cc1cc(N)n2ncc(-c3ccc(Cl)cc3)c2n1,?,36.4,?,?,?,14.1µM*[quencher]
CCN(CC)C(=O)c1sc(NC(=O)C(C)Sc2nc(-c3ccccc3)cc(C(F)(F)F)n2)c(C(=O)OC)c1C (stereo unspecified),nt,nt,nt,?,25.1µM*,-26.2%
CCCCC1=CC2=C(c3ccco3)C(=O)C(C)(OC(=O)c3ccc(OC)cc3)C(=O)C2=CN1CCc1ccccn1 (stereo unspecified),-29.8%,nt,8.91µM*!,-4.4%[11.6 µM],?,-0.1%[11.6 µM]
CCCC1(C)Nc2ccccc2-c2nc3ccccc3n21 (stereo unspecified),?,-82.0*,?,8.2%,?,-25.7%
COc1cc(C(=O)Nc2sc3c(c2C#N)CCCC3)c(Br)c(OC)c1OC,nt,nt,nt,-11.4%,-11.8%,-24.2%
SMILES,NPSR antag,PNC inhibitor,JMJD2E inh,Tau fibril FP,Tau ThT inhib,Tau fluor counter
Brc1ccc(-c2nnc(-c3ccccc3Br)o2)cc1,-13.3%[46.1 µM],20.1,-18.6%,-4.2%,?,-22.4%
CCN(CC)C(=O)Oc1ccc(Cl)c2cccnc12,0.5%,nt,?,2.0%,-3.7%,-1.5%
O=C(O)CCS(=O)(=O)c1nc(-c2cccs2)cc(C(F)(F)F)n1,-5.9%[46.1 µM],-0.4,?,-3.0%,-6.4%,5.1%
Clc1ccc(Cc2nc(-c3cccnc3)no2)cc1,-13.0%[46.1 µM],-92.7*,1.0%,-5.7%,-8.1%,-8.4%
COc1ccc(OC)c(NC(=O)c2nc(S(=O)(=O)Cc3ccc(F)cc3)ncc2Cl)c1,nt,nt,nt,0.6%,12.6µM*,?
Fc1ccc(Nc2c(-c3c[nH]c4ccccc34)nc3ccccn23)cc1,nt,nt,nt,-5.0%,-10.7%,7.08µM*[quencher]
CCCOc1ccc(CN2C(=O)C(=O)c3cccc(C)c32)cc1,nt,nt,nt,-2.9%,17.8µM*,-25.7%
O=C(Nc1ccccc1NC(=O)NC1CCCCC1)NC1CCCCC1,-14.4%[46.1 µM],-4.6,6.3%,0.4%,1.0%,5.8%
CCOc1cc(N(CC)CC)ccc1/C=C(/C#N)c1nc2ccccc2[nH]1,?,?,11.3%,11.0%,?,10µM*[quencher]
CCOc1ccc(N=Nc2c(N)[nH][nH]c2=O)cc1,-33.3%,?,-4.6%,11.8%,8.5%,10.5%
CC1=CC2=NC(=O)/C(=C\c3cc(C)n(-c4cccc(Cl)c4)c3C)C(=N)N2O1,-52.4%,5.5,28.2µM*,-8.1%,-7.5%,-12.4%
CCCC(=O)Nc1cc(C(=O)O)ccc1S(=O)(=O)c1ccc(C)cc1,-0.9%,-113.4*,-22.3%,-7.9%,-6.2%,-8.0%
O=C(Nc1nnc(S(=O)(=O)N2CCCCCC2)s1)c1ccc(Br)cc1,nt,nt,nt,-4.5%,?,?
CC(C)c1ccc(C2NC(=O)c3c(sc4c3CCN(C)C4)N2)cc1 (stereo unspecified),nt,nt,nt,-6.6%,?,-8.3%
Cc1cc([N+](=O)[O-])ccc1NC(=O)/C=C/c1cccs1,-8.4%,-112.5*,?,-10.7%,?,-28.5%
COc1cc(/C=C/c2ccc(O)cc2)cc(OC)c1,-24.7%,nt,?,2.4%,?,15.8µM*[quencher]
COc1ccc(C2N(c3ccc(C)cc3)CCN2c2ccc(C)cc2)cc1O,-39.7%,nt,-9.6%,11.9%,?,25.1µM*[quencher]
COc1ccc(-c2c(C)nn3c(-c4ccccc4)cc(-c4ccccc4)nc23)cc1OC,nt,nt,nt,16.0%,-20.0%,?
COc1ccc(N2CCN(Cc3nc4c(c(=O)[nH]c(=O)n4C)n3CC(C)=O)CC2)cc1,-12.0%[46.1 µM],-90.2*,9.5%,2.6%,-9.8%,-11.1%
O=c1c(-c2ccnn2-c2cccc(Cl)c2)cnc2n1CCS2,-4.5%[46.1 µM],-80.5*,-2.0%,-0.5%,-5.1%,0.1%
CCC1=Nc2cc(C(=O)NCC3CCCO3)ccc2Sc2ccc(Br)cc21 (stereo unspecified),0.0%,nt,-6.7%,3.98µM*,?,?

# Screens deposited in PubChem by National Center for Advancing Translational Sciences (NCATS).
